# The campaign covered roughly 310,000 compounds. About 14,000 (4.5%) showed an effect of 50% or more. The effect is printed as a negative number. This excerpt belongs to a sample that is enriched for strong results.
# Biological target: human ether-à-go-go-related gene (hERG) potassium channel (human, UniProt Q12809)
# Experiment: primary screen, population patch clamp on CHO cells stably expressing hERG; higher = less effect of the substance
# 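Further: peak tail current of the secondary pulse compared with the same well before compound.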
# Chain of human ether-à-go-go-related gene (hERG) potassium channel (Q12809 whole entry, looked up): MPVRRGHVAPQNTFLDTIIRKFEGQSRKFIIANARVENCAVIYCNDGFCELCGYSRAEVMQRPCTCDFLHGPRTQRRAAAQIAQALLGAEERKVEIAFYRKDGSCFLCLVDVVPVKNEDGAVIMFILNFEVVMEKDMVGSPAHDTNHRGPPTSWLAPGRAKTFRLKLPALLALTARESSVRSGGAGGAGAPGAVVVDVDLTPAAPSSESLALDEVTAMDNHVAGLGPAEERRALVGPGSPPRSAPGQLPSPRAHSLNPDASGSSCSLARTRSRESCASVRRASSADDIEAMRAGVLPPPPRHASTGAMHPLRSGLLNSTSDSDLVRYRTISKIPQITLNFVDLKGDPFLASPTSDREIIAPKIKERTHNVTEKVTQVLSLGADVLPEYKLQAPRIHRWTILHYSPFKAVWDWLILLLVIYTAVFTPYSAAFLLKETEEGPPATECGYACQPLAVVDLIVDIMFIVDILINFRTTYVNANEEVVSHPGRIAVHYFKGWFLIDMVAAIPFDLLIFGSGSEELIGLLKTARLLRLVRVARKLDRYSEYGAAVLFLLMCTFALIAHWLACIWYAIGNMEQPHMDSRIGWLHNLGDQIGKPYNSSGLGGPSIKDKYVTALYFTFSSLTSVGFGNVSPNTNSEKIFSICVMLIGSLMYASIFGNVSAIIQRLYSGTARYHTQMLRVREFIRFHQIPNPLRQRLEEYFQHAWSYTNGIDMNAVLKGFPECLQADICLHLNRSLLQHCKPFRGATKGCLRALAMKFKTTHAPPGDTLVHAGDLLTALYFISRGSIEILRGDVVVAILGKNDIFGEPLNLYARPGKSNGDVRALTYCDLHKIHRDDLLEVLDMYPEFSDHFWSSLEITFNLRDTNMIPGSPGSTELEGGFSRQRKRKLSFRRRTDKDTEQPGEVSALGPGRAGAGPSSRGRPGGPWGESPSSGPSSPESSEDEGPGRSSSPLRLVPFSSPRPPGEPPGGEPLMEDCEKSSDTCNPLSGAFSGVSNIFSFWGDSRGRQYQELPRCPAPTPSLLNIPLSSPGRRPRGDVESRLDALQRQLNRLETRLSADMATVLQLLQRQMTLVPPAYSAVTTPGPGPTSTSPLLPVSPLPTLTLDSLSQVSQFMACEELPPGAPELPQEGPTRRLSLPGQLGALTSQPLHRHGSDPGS
row,Compound,"hERG current change (%, negative = inhibition) at 10uM [%]"
1,CCCNC(=O)c1ccc2c(=O)n3c(-c4ccc(C)cc4)csc3nc2c1,5.26
2,CCC(=O)N1N=C(c2ccc(Cl)cc2)CC1c1ccco1 (centres unmarked),0.74
3,CCc1nn(C(C)C(=O)NCCN2CCCCCC2)c(=O)c2cc3occc3n12 (centres unmarked),6.27
4,NC(=O)CC(NC(=O)Cc1cccc2ccccc12)c1ccc(NCCN2CCCCC2)c([N+](=O)[O-])c1 (centres unmarked),7.38
5,Cc1ccc(S(=O)(=O)NNC(=O)Cc2cccn2C)cc1,11.2
6,CN1CCN(Cc2c(O)ccc3occ(C(=O)c4ccccc4)c23)CC1,-39.3
7,COc1ccccc1C(c1nnnn1Cc1ccccc1)N1CCN(c2nc3ccccc3s2)CC1.Cl (centres unmarked),23.1
8,COc1cccc(C2NC(=O)NC(C)=C2C(=O)Nc2ccc(C)cc2)c1OC (centres unmarked),-6.16
9,O=C(NN1CCOCC1)c1cc(-c2ccccc2)nc2ccccc12,-8.03
10,Nc1c(C(=O)C2CC2)sc2nc(-c3ccccc3)cc(C(F)(F)F)c12,18.8
11,OC1CCCN(c2ncnc3c2nnn3Cc2c(F)cccc2Cl)C1 (centres unmarked),0.989
12,CCOC(=O)C(C)/C(C)=N\Nc1ccc([N+](=O)[O-])cc1[N+](=O)[O-] (centres unmarked),-53.2
13,Cc1ccc(N(CC(=O)Nc2ccc(F)cc2)S(=O)(=O)N2CCCC2)cc1,-27.1
14,O=C(Nc1cc(F)ccc1F)c1cccc(-n2cnnn2)c1,-18.3
15,C=CCNC(=S)N1CCN(CCN=CC2=C(O)CC(c3ccc(Cl)cc3)CC2=O)CC1 (centres unmarked),-66.4
16,CC(C)(C)c1ccc(-c2c(C#N)c(N)nc3c2CCCC3)s1,-0.863
17,O=C(CSc1nnc(-c2ccncc2)n1Cc1ccco1)Nc1nccs1,-27
18,CC(=O)N1CCC2(CC1)C/C(=N\NC(=S)Nc1ccccc1C)c1cc(O)ccc1O2,-61.1
19,CC(=O)Nc1sc2c(c1CN1CCN(c3ccc(F)cc3)CC1)CCCC2,-6.73
20,O=C(COC(=O)CNC(=O)c1ccc([N+](=O)[O-])o1)Nc1ncc(Cl)cc1Cl,-54.9
21,Cc1ccccc1S(=O)(=O)N(CC(O)CN1C(=O)NC(C)(C)C1=O)c1ccccc1 (centres unmarked),1.47
22,COc1ccccc1NC(=O)CSc1nnc(C)n1CCc1ccccc1,-14.3
23,O=C(NCC1CCCO1)C(=O)N/N=C/c1c(F)cccc1Cl (centres unmarked),8.04

row,Compound,"hERG current change (%, negative = inhibition) at 10uM [%]"
1,CSc1ncccc1C(=O)N1CCN(S(=O)(=O)c2ccc3ccccc3c2)CC1,-34.9
2,COc1ccc(NC(=O)C2CCCN2S(=O)(=O)c2ccc3c(c2)CCC(=O)N3)c(OC)c1 (centres unmarked),-16.8
3,CN(C)C1=NC[C@H](Cc2ccccc2)N1CCCC1CCCC1,-71.2
4,O=C(COc1ccc(F)cc1)Nc1ccc(-n2cnnn2)cc1,-49.5
5,CC12CCC(C(N)=O)(c3nc4ccccc4nc31)C2(C)C (centres unmarked),-4.08
6,CCc1ccc(C(=O)COC(=O)c2cnccn2)cc1,0.242
7,[Cl-].c1ccc(CC[C@@H]2CC[C@@H](CCc3ccccc3)N2)cc1,-66
8,Cc1sc2nc(CN3CCOCC3)nc(NS(=O)(=O)c3ccc4c(c3)OCCO4)c2c1C,6.33
9,O=C(Nc1cnn(Cc2ccc(Cl)cc2)c1)c1ccc([N+](=O)[O-])cc1,-31.4
10,O=C(COc1ccccc1Cl)N1CCN(c2ccc(F)cc2)CC1,-6.04
11,CCOC(=O)c1ccc[n+](CC(=O)Nc2ccccc2OC(F)F)c1.[Cl-],4.85
12,CCOC(=O)C1=C(CN2CCN(C(=O)c3ccco3)CC2)NC(=O)NC1c1ccccc1 (centres unmarked),-43.7
13,Cc1ccccc1/C=N\NC(=O)c1ccc(Cn2cccn2)o1,4.98
14,O=C(Nc1ccccc1N1CCOCC1)c1ccc(Br)o1,1.26
15,COc1ccc(NC(=O)N2CCN(S(C)(=O)=O)CC2)cc1OC,-0.713
16,COc1ccc(NC(=O)c2cc(-c3ccc(C)cc3)on2)cc1OC,19.4
17,S=c1[nH]nc(-c2ccccc2)n1/N=C/c1ccc(-c2ccccc2Cl)o1,25.4
18,Br.CCCCC1CC(CSC(=N)N)OC1=O (centres unmarked),-1.27
19,C[C@H](NC(=O)[C@@H]1CSC2c3ccccc3C(=O)N21)C(=O)NC1CCCC1 (some centres unmarked),10.5
20,COc1ccc(-c2cc(C(F)(F)F)nc(N3CCCCCC3)n2)cc1,2.13
21,O=C(O)CCN=CC1=C(O)CC(c2ccccc2)CC1=O (centres unmarked),3.13
22,O=C(NCc1ccco1)c1ccc(N2CCCC2=O)cc1,4.3
23,CC1CCN(CCCCOc2ccc(Cl)cc2)CC1.O=C(O)C(=O)O,-71.7

row,Compound,"hERG current change (%, negative = inhibition) at 10uM [%]"
1,COc1cccc(NC(=O)Cn2c(=O)n(CCC(=O)NC3CCN(Cc4ccccc4)CC3)c(=O)c3ccccc32)c1,-57.6
2,O=C(COc1ccccc1F)NNC(=O)c1ccc(N2CCCCC2)c([N+](=O)[O-])c1,-36
3,CC(=O)CCCCn1cnc2c1c(=O)n(C)c(=O)n2C,20.7
4,Cc1c(Cl)cccc1N1CC(C)(C)C1=O,-2.95
5,COc1ccc(-n2c(NCCN(C)C)nc3sc4c(c3c2=O)CCCCC4)cc1,-72.7
6,C(=N\Nc1nc(-c2ccccc2)cs1)/c1ccncc1,-50.5
7,Cc1ccc(/C(N)=N/OC(=O)CSc2ccccc2)cc1,-5.49
8,CC(=O)c1cccc(NC(=O)c2cc(C)nn2-c2ccccc2)c1,-21
9,CC1=C(C(=O)Nc2ccccn2)C(c2ccccc2Cl)NC(=S)N1 (centres unmarked),10.1
10,CC(C(=O)OCC(=O)c1ccc([N+](=O)[O-])cc1)N1C(=O)C2C3C=CC(C3)C2C1=O (centres unmarked),-43
11,Cc1c(C(=O)Nc2ccccc2)sc2nc(-c3ccccc3)cn12,-4.89
12,O=C(CCc1nnc2n(CCc3ccccc3)c(=O)c3ccccc3n12)NCCCN1CCCCC1,-77.6
13,CN(C(=O)CCS(=O)(=O)c1ccc2c(c1)oc(=O)n2C)C1CCCCC1,3.68
14,O=[N+]([O-])c1cccc(/C=N/n2c(C3CCCCC3)n[nH]c2=S)c1,11.9
15,CCOC(=O)c1c(NC(=O)c2ccc(Br)o2)sc2c1CCCC2,-9.78
16,COc1ccc(/C=C(\NC(=O)c2ccccc2)C(=O)N/N=C/c2cccnc2)cc1,-5.03
17,COc1ccc(O)c(CN2CCC(n3nccc3NC(=O)C3CCCC3)CC2)c1,-50.8
18,CCCc1ccc2oc(C(=O)N3CCN(C4CCS(=O)(=O)C4)CC3)c(C)c2c1 (centres unmarked),-51.3
19,COc1cccc(/C=N/Nc2cc(Cl)nc(C)n2)c1O,20.8
20,Cc1ccc(/C=N/Nc2cc(C)nc(N3CCOCC3)n2)cc1,17.5
21,COc1ccc(C2c3ccc(O)cc3Oc3ncn4nc(-c5ccncc5)nc4c32)cc1OC (centres unmarked),5.39
22,CCOc1ccccc1NC(=O)Nc1ccsc1C(=O)OC,-62
23,COc1cc2ccccc2cc1C(=O)N(CCN(C)C)c1nc2ccc(Br)cc2s1.Cl,9.85

row,Compound,"hERG current change (%, negative = inhibition) at 10uM [%]"
1,CCCC/C(O)=C1\C(=O)CC(C)(C)CC1=Nc1ccc(N)cc1,-11.4
2,CC(=O)N1CCN(C(=O)CCc2nc3ccccc3c(=O)[nH]2)CC1,2.7
3,CCC(C)c1ccccc1NC(=O)C(C)NCCN(C)C.O=C(O)C(=O)O (centres unmarked),10.3
4,CCOc1ccc(CN2CCN(c3ncnc4scc(-c5ccccc5)c34)CC2)cc1,-75.3
5,COc1cc(OC)c(OC)cc1CN(C)CCc1ccccn1.O=C(O)C(=O)O,-11.2
6,O=C(CSc1nnc(-c2cccnc2)o1)Nc1cccc(F)c1,-1.97
7,Cn1c(=O)cc(SCC(=O)NCCCN2CCN(c3ccc(F)cc3)CC2)c2ccccc21,-69.2
8,COC(=O)CN1CCN(C(c2ccccc2)c2ccccc2)CC1,5
9,Cl.N#C/C=C/N1CCN(Cc2ccc3c(c2)OCO3)CC1,1.29
10,C/C(=N/NC(=O)c1ccc(Br)o1)c1cccc(NC(=O)c2ccc(C)o2)c1,-67.6
11,CC1(C)Cn2c(nnc2-c2ccccc2)S1,14.1
12,CCOC(=O)C1CCN(Cc2cc(C(C)C)c(O)c(C(C)C)c2)CC1,-41.3
13,O=S(=O)(c1ccccc1)N1CCC(n2nnc3cc(F)ccc32)CC1,-27.7
14,CCN(CCNC(=O)C1CCN(S(=O)(=O)c2c(C)noc2C)CC1)c1ccccc1,-1.06
15,Cc1noc(C)c1COc1ccc(C(=O)OCC(=O)N2CC(=O)Nc3ccccc32)cc1,4.54
16,O=C(c1ccco1)N1CCN(Cc2nc3cc(Cl)ccc3c(=O)[nH]2)CC1,-61.8
17,COc1ccc(C(c2nnnn2Cc2cccs2)N2CCN(c3ccc(F)cc3)CC2)cc1OC (centres unmarked),-69.4
18,CCn1cc(C(=O)N2CCN(c3ccc(OC)cc3)CC2)c2cc(OC)c(OC)cc2c1=O,-33.8
19,CC(C(=O)Nc1ccccc1-c1ccccc1)N1CCN(S(=O)(=O)c2ccccc2)CC1 (centres unmarked),-14.3
20,Cc1ccccc1C(=O)N1CCC(C(=O)OCc2nc(N)nc(Nc3ccccc3)n2)CC1,-33.6
21,Cc1cccc(C)c1NC(=O)CN(C)CC(=O)Nc1sc2c(c1C(N)=O)CCC2,-33.9
22,COc1cccc(CN2CCN(C(=O)c3cccs3)CC2)c1OC,-4.33
23,COc1ccc(C)cc1NC(=O)C(C)N1CCOCC1.Cl (centres unmarked),9.06

# Reference: publication PMC4336329 (PLoS ONE, 2015)
